# Inconclusive results are not listed. Where a structure was tested more than once in an assay, its records may differ in their call. Activity calls are given as the source filed them. The calls were made as follows, unless noted: active = hit-call score of the fitted dose curve at least 0.9, where 1 is the maximum; inactive = score below 0.9.
# Columns and labels:
# [1] = CCTE_Harrill_HTTr_Viability_MCF7: CCTE's 6-hour Cell Viability Assessment for the High-Throughput Transcriptomics (HTTr) Platform, in MCF-7 cells cultured in DMEM + 10% fetal bovine serum, Harrill Lab (AID 2284010)
# Method in brief: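 PI exclusion, high-content imaging; 8-pt dilution series, 6 h exposure; bidirectional fit vs DMSO (neg. ctrl/baseline); gain of signal = loss of membrane integrity.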
# [2] = CCTE_Harrill_HTTr_Apoptosis_MCF7: CCTE's 6-hour Apoptosis Assessment for the High-Throughput Transcriptomics (HTTr) Platform, in MCF-7 cells cultured in DMEM + 10% fetal bovine serum, Harrill Lab (AID 2284011)
# Method in brief: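 MCF-7 cells in DMEM + 10% FBS exposed 6 h to chemicals over an eight-point dilution series. Caspase-3/7 activation imaged by high-content CellEvent Green staining; fitted bidirectionally versus DMSO.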
# [3] = CCTE_Harrill_HTTr_CellCount_MCF7: CCTE's Cell Proliferation Assessment for the High-Throughput Transcriptomics (HTTr) Platform, Harrill Lab (AID 2284012; active = hit-call score of the fitted dose curve at least 0.9, where 1 is the maximum;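 also: count of Hoechst-stained nuclei per well by high-content imaging in MCF-7 cells; cells exposed to compound for six hours; intended direction is loss of nuclei count meaning fewer cells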)
# Method in brief: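 Readout: Hoechst nuclear count by high-content imaging. MCF-7, 8-point dilution series, 6 h exposure. Bidirectional fit vs DMSO baseline.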
# [4] = CCTE_Shafer_MEA_acute_burst_number: CCTE's Neural Acute Assay for Single-Electrode Bursts, Shafer Lab (AID 2284013)
# Method in brief: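 Primary rat cortical neurons on 16-electrode MEA wells, DIV 13 or 15, exposed to compound (0.03-40 uM; ≥3 wells); 40-min recordings at 37 C before and after treatment. Burst count expressed as percent change from baseline, DMSO as negative control.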
# [5] = CCTE_Shafer_MEA_acute_burst_duration_mean: CCTE's Neural Acute Assay for Mean Burst Duration, Shafer Lab (AID 2284014);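 also: hits are decreases in mean burst duration relative to DMSO controls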
# Method in brief: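 Mean burst duration was compared between a 40 min baseline and a 40 min recording in the presence of compound (0.03-40 uM, 37 C), giving percent change per well. Cultures were rat cortical neurons at DIV 13 or 15; wells needed ≥10 active electrodes.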
# [6] = CCTE_Shafer_MEA_acute_interburst_interval_mean: CCTE's Neural Acute Assay for Mean Interburst Interval, Shafer Lab (AID 2284016);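 also: percent change of mean interburst interval versus each well's own pre-dose baseline; curves fitted for decrease in interburst interval relative to DMSO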
# Method in brief: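 Percent change in mean single-electrode interburst interval was calculated per well from 40 min recordings before and after compound (0.03-40 uM). Recordings were made at 37 C on rat cortical cultures at DIV 13 or 15, with spikes detected at 8x rms threshold.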
# [7] = CCTE_Shafer_MEA_acute_burst_percentage_mean: CCTE's Neural Acute Assay for Percentage of Spikes in a Burst, Shafer Lab (AID 2284017);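 also: curve fitted for loss of signal so potency reflects decreased burst percentage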
# Method in brief: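 Well-level mean burst percentage from a 40-min recording after compound (0.03-40 uM) expressed as percent change from a 40-min baseline at 37C. Cultures: primary rat cortical neurons on MEA, dosed on DIV 13 or 15; fitted downward relative to DMSO.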
# [8] = CCTE_Shafer_MEA_acute_burst_percentage_std: CCTE's Neural Acute Assay for Standard Deviation of Burst Percentage, Shafer Lab (AID 2284018);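 also: fitted in the negative direction so actives lower burst percentage SD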
# Method in brief: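 Value is percent change from baseline in the across-electrode SD of spikes-in-bursts percentage, wells with >/= 10 active electrodes. Acute 40-min exposure to 0.03-40 uM on DIV 13 or 15 rat cortical cultures, recorded at 37 C after 40-min baseline.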
# [9] = CCTE_Shafer_MEA_acute_per_network_burst_spike_number_mean: CCTE's Neural Acute Assay for Average Number of Spikes in a Network Burst, Shafer Lab (AID 2284019);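 also: curve fitted for loss of signal so actives reduce spikes per network burst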
# Method in brief: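 Percent change from baseline in mean spikes per network burst, spikes detected at 8x rms noise. Each compound at 0.03-40 uM in at least three wells of rat cortical cultures, recorded 40 min before and 40 min during exposure.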
# [10] = CCTE_Shafer_MEA_acute_per_network_burst_electrodes_number_mean: CCTE's Neural Acute Assay for Mean Number of Electrodes in a Network Burst, Shafer Lab (AID 2284021);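 also: curves fitted for decreases only so hits reduce electrodes per burst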
# Method in brief: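 Rat primary cortical neurons on 48-well MEAs, DIV 13 or 15, were treated at 0.03-40 uM. Spikes were detected at 8x rms noise and recorded at 37 C. The mean electrodes per network burst in a 40 min exposure recording was expressed as percent change from a 40 min baseline.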
# [11] = CCTE_Shafer_MEA_acute_network_burst_percentage: CCTE's Neural Acute Assay for Percentage of Network Bursts, Shafer Lab (AID 2284022);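 also: curves fitted for loss so actives lower network burst percentage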
# Method in brief: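 Rat primary cortical neuron networks on 48-well MEA plates, DIV 13 or 15, treated acutely with compound (0.03-40 uM, at least three wells). Percent of spikes within network bursts compared between 40-min recordings before and during exposure at 37 C, expressed as percent change.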
# [12] = CCTE_Shafer_MEA_acute_cross_correlation_area: CCTE's Neural Acute Assay for Area of Cross Correlation, Shafer Lab (AID 2284024);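 also: curves fitted for loss of cross-correlation area so actives lower synchrony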
# Method in brief: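 Rat primary cortical neurons on 48-well MEA, DIV 13 or 15; compounds 0.03-40 uM. Baseline and post-exposure 40 min recordings at 37 C; percent change in area under pooled inter-electrode cross-correlation near zero lag, relative to DMSO.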
# [13] = CCTE_Shafer_MEA_acute_cross_correlation_HWHM: CCTE's Neural Acute Assay for Cross Correlation at Half Width at Half Maximum, Shafer Lab (AID 2284026);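 also: percent change per well from pre-dose baseline in spike cross-correlogram half width; hits are a decrease in cross-correlogram half width relative to DMSO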
# Method in brief: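 Rat primary cortical neurons on 48-well MEA plates; 40-min baseline and 40-min post-exposure recordings at 37 C on DIV 13 or 15, compounds 0.03-40 uM. Spikes detected at 8x rms noise; percent change in cross-correlogram HWHM per well vs baseline.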
# [14] = CCTE_Shafer_MEA_acute_synchrony_index: CCTE's Neural Acute Assay for Synchrony, Shafer Lab (AID 2284027);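 also: network synchrony index of spontaneous spiking in primary rat cortical neurons on MEAs; fitted for loss of signal so actives lower synchrony relative to DMSO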
# Method in brief: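 Rat cortical cultures, DIV 13/15; spikes detected at 8x rms noise, 300-5000 Hz band-pass. Compound 0.03-40 uM, ≥3 wells; 40-min pre- and post-exposure recordings, 37 C. Readout: % change in synchrony index; loss-of-signal fit vs DMSO.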
# [15] = CCTE_Shafer_MEA_dev_firing_rate_mean: CCTE's Neural Network Formation Assay for Mean Firing Rate, Shafer Lab (AID 2284031);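 as to AC50: curve fitted for loss of firing so AC50 reflects decreased mean firing rate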
# Method in brief: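 Read-out: spike count/recording length, averaged over active electrodes, then AUC across days 5, 7, 9, 12. Rat cortical cultures on MEA; continuous 12-day exposure, media and treatment renewed DIV 5, 9; DMSO baseline.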
# [16] = CCTE_Shafer_MEA_dev_per_burst_spike_percent: CCTE's Neural Network Formation Assay for Percent of Spikes in a Burst, Shafer Lab (AID 2284032)
# Method in brief: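 Value is trapezoidal AUC over recordings on days 5, 7, 9 and 12 of the well-mean fraction of spikes falling in single-electrode bursts; rat cortical cultures exposed continuously from plating, treatment renewed DIV 5 and 9, fitted downward against DMSO.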
smiles,measurement,setting,value
CCCNC(=O)NS(=O)(=O)c1ccc(Cl)cc1,outcome,[1],inactive
same,outcome,[2],inactive
Cc1cccc(N(C)C(=S)Oc2ccc3ccccc3c2)c1,outcome,[1],inactive
same,outcome,[2],inactive
Cc1c(C)c([N+](=O)[O-])c(C(C)(C)C)c([N+](=O)[O-])c1C,outcome,[1],inactive
same,outcome,[2],inactive
CC1(C)[C@H]2CC[C@]1(C)C(=O)C2,outcome,[1],inactive
same,outcome,[2],inactive
same,outcome,[3],inactive
Cn1c([N+](=O)[O-])cnc1COC(N)=O,outcome,[1],inactive
O=C(O)c1ccccc1Nc1cccc(C(F)(F)F)c1,outcome,[1],inactive
same,outcome,[2],inactive
Cc1cnc(NC(=O)C2=C(O)c3ccccc3S(=O)(=O)N2C)s1,outcome,[1],inactive
[Cl][Nd]([Cl])[Cl],outcome,[1],inactive
same,outcome,[2],inactive
C#CC1(O)CC[C@H]2[C@@H]3CCC4=CCCC[C@@H]4[C@H]3CC[C@@]21C (some centres undefined),outcome,[1],inactive
same,outcome,[2],inactive
C=C1C2CCC(C2)C1(C)C (centres undefined),outcome,[1],inactive
same,outcome,[2],inactive
same,outcome,[3],inactive
CC[C@H]1OC(=O)[C@H](C)[C@@H](O[C@H]2C[C@@](C)(OC)[C@@H](O)[C@H](C)O2)[C@H](C)[C@@H](O[C@@H]2O[C@H](C)C[C@H](N(C)C)[C@H]2O)[C@](C)(O)C[C@@H](C)C(=NOCOCCOC)[C@H](C)[C@@H](O)[C@]1(C)O,outcome,[1],inactive
same,outcome,[2],inactive
same,outcome,[3],inactive
O=C1C=CC(=O)O1,outcome,[1],inactive
same,outcome,[2],inactive
COc1ccc(C(Cl)=C(c2ccc(OC)cc2)c2ccc(OC)cc2)cc1,outcome,[1],inactive
O=c1[nH]nc(-c2ccc([N+](=O)[O-])o2)o1,outcome,[1],inactive
same,outcome,[2],inactive
O=c1cc(-c2ccccc2)oc2ccccc12,outcome,[1],inactive
Oc1ccc(Cl)cc1Cc1cc(Cl)ccc1O,outcome,[1],inactive
same,outcome,[2],inactive
O=C(/C=C/C=C/c1ccc2c(c1)OCO2)N1CCCCC1,outcome,[1],inactive
same,outcome,[2],inactive
NC(=O)OCC(COC(N)=O)c1ccccc1,outcome,[1],inactive
same,outcome,[2],inactive
same,outcome,[3],inactive
O=C1CCCCCCCCCCC(=O)OCCO1,outcome,[1],inactive
same,outcome,[2],inactive
Cc1oncc1C(=O)Nc1ccc(C(F)(F)F)cc1,outcome,[1],inactive
same,outcome,[2],inactive
same,outcome,[3],inactive
Cc1cc(=O)n(-c2ccccc2)n1C,outcome,[1],inactive
CCCOC(=O)CCCCC(=O)OCCC,outcome,[1],inactive
same,outcome,[2],inactive
same,outcome,[3],inactive
NC(=O)N=NC(N)=O,outcome,[1],inactive
same,outcome,[2],inactive
same,outcome,[3],inactive
O=C1CCCC1,outcome,[1],inactive
O=Cc1ccc(CO)o1,outcome,[1],inactive
same,outcome,[2],inactive
Cc1ccccc1C,outcome,[1],inactive
same,outcome,[2],inactive
C=CC(=O)NC(C)(C)CS(=O)(=O)O,outcome,[1],inactive
O=C(C(Cl)Cl)N1CCOC12CCCCC2,outcome,[1],inactive
same,outcome,[2],inactive
CC(=O)OC(C)C,outcome,[1],inactive
NC(=O)c1ccccc1O,outcome,[1],inactive
same,outcome,[2],inactive
same,outcome,[3],inactive
CC(=O)[C@@]1(O)CC[C@H]2[C@@H]3C[C@H](C)C4=CC(=O)C=C[C@]4(C)[C@@]3(F)[C@@H](O)C[C@@]21C,outcome,[1],inactive
same,outcome,[2],inactive
same,outcome,[3],inactive
CC(=O)OCC(=O)[C@@]12N=C(C)O[C@@H]1C[C@H]1[C@@H]3CCC4=CC(=O)C=C[C@]4(C)[C@H]3[C@@H](O)C[C@@]12C,outcome,[1],inactive
same,outcome,[3],inactive
O=C(O)CCCC[C@@H]1SC[C@@H]2NC(=O)N[C@@H]21,outcome,[1],inactive
same,outcome,[2],inactive
same,outcome,[3],inactive
C[C@]12C=CC(=O)C=C1CC[C@@H]1[C@@H]2[C@@H](O)C[C@@]2(C)[C@H]1CC[C@]2(O)C(=O)CO,outcome,[1],inactive
same,outcome,[3],inactive
c1c[nH]cn1,outcome,[1],inactive
same,outcome,[3],inactive
Nc1ccc(N=Nc2ccccc2)c(N)n1,outcome,[1],inactive
same,outcome,[2],inactive
same,outcome,[3],inactive
CC(=O)[C@H]1[C@H](C#N)C[C@H]2[C@@H]3CC=C4C[C@@H](O)CC[C@]4(C)[C@H]3CC[C@@]21C,outcome,[1],inactive
same,outcome,[3],inactive
CCOC(=O)N1CCC(=C2c3ccc(Cl)cc3CCc3cccnc32)CC1,outcome,[1],inactive
same,outcome,[2],inactive
same,outcome,[3],inactive
c1ccc(-c2ccccn2)nc1,outcome,[1],inactive
same,outcome,[3],inactive
CC/C=C\C/C=C\C/C=C\CCCCCCCC(=O)O,outcome,[1],inactive
same,outcome,[3],inactive
C=C(C)[C@H]1CC=C(C)CC1,outcome,[1],inactive
same,outcome,[3],inactive
CCCCCC/C=C\CCCCCCCC(=O)O,outcome,[1],inactive
same,outcome,[3],inactive
CC1(C)O[C@@H]2C[C@H]3[C@@H]4C[C@H](F)C5=CC(=O)C=C[C@]5(C)[C@@]4(F)[C@@H](O)C[C@]3(C)[C@]2(C(=O)CO)O1,outcome,[1],inactive
same,outcome,[3],inactive
Cc1ccc(C(C)(C)C)cc1,outcome,[1],inactive
same,outcome,[3],inactive
Nc1ncn([C@@H]2O[C@H](CO)[C@@H](O)[C@H]2O)c(=O)n1,outcome,[1],inactive
same,outcome,[2],inactive
same,outcome,[3],inactive
same,AC50,[4],0.0142 µM (active)
same,outcome,[5],inactive
same,AC50,[6],7.71 µM (active)
same,AC50,[7],8.06 µM (active)
same,AC50,[8],15 µM (active)
same,AC50,[9],0.992 µM (active)
same,AC50,[10],5 µM (active)
same,AC50,[11],8.38 µM (active)
same,AC50,[12],0.00671 µM (active)
same,AC50,[13],7.72 µM (active)
same,AC50,[14],9.61 µM (active)
same,AC50,[15],3.41 µM (active)
same,outcome,[15],inactive
same,outcome,[16],inactive
